# A selection: hits, their analogues and other compounds. The true share with any hit is near 2.5%.
# aSyn rescue = qHTS of alpha-syn Inhibitors; Yeast expressing alpha-synuclein, growth rescue, BacTiter-Glo, 24 h; Potency, µM (highest dose often 46.1 µM), without a hit: at the highest dose growth rescue (activation), actives largely listed as activators; actives 0.14% (n = 370,000); AID 652106, 2013; note: potency is the fitted concentration of half-maximal effect; % of control where 0% means no effect; nearly all actives have a fitted effect of over 65% in size
#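 Galactose-induced alpha-syn yeast (OD600=0.02, raffinose-pregrown) + pinned cpd, 24 hr, 30 deg C; growth by BacTiter-Glo luminescence. Growth restoration scores as activation.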
# TDP-43 yeast inh = qHTS of TDP-43 Inhibitors; TDP-43 expressing yeast growth rescue, BacTiter-Glo, 24 h; Potency, µM (doses to about 46.1 µM), for the others: top-dose growth rescue (activation), hits mostly activators; actives 1.8% (n = 410,000); AID 652104, 2013; note: potency is the fitted concentration of half-maximal effect; % of control where 0% means no effect; nearly all actives have a fitted effect of over 50% in size
#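 Growth rescue of TDP-43-toxic yeast measured as ATP luminescence (BacTiter-Glo). Cells grown to mid-log in raffinose, induced in galactose at OD600=0.02, exposed to compound 24 hr at 30 deg C.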
# Anesthetic bind = qHTS Assay for Identification of Novel General Anesthetics; actives 0.074% (n = 350,000); Potency, µM (doses to about 77.5 µM), without a hit: at the highest dose activity change, negative = displacement, hits mostly inhibitors; apoferritin/1-aminoanthracene competitive binding, fluorescence; note: potency is the fitted concentration of half-maximal effect; % is set by controls: 0 for no effect and ±100 for the full control effect; nearly all actives have a fitted effect of over 20% in size
# Target sequence (P02791 2-175 limits assumed): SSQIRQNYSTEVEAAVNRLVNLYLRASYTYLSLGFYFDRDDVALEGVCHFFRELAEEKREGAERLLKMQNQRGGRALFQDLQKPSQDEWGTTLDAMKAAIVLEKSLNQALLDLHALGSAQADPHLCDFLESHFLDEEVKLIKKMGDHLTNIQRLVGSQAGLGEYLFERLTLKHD
#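 10 uM apoferritin + 50% sat. 1-AMA, PBS; cpd 10 min RT; Ex380/Em535 endpoint; normalized to free probe vs complex; 4-param Hill fit; propofol titration as pos. ctrl.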
# CCT modulator = High-Throughput Screening for Modulators of Cytosolic Chaperonin Activity; activity change, % (test concentration not listed), hits read low; actives 0.3% (n = 360,000); purified chaperonin ATPase assay, HTRF ADP detection, 30 min; in the data active = activity change below about -30%; note: % is set by controls: 0 for no effect and ±100 for the full control effect
#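 First, chaperonin was dispensed at 40 nM or 20 nM final depending on batch activity. Next, compounds were pinned at 76 uM and ATP added at 10 uM. After 30 min at 37 °C, ADP detection reagents ran 30 min at ambient temperature.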
# pAkt inh = HTS Assay for Inhibitors of Akt Phophorylation: Primary Screen | activity change, % for hits at 50 µM | Neuro2A IGF-stimulated pAkt S473 HTRF, 20 min; stronger effect = lower value | actives 0.32% (n = 360,000); in the data active = activity change below about -80%; inconclusive = mostly about -51% to -80%; note: % is set by controls: 0 for no effect and ±100 for the full control effect
#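 Neuro2A cells in DMEM with 0.5% FBS, overnight at 37 deg C, given compound at single 50 µM final, then IGF (6 nM final) for 20 min at 37 deg C. Lysed; phospho-Akt Ser473 by HTRF after 24 h, 665/615 ratio.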
# Mito fusion yeast = qHTS Assay for Small Molecule Inhibitors of Mitochondrial Division or Activators of Mitochondrial Fusion. S. cerevisiae fusion-defective mutant growth rescue, CellTiterGlo 48 h. Potency, µM (doses to about 46.1 µM), for the others: top-dose growth rescue (activation), actives largely listed as activators. actives 0.23% (n = 320,000). AID 485298, 2010; note: potency is the fitted concentration of half-maximal effect; % of control where 0% means no effect; nearly all actives have a fitted effect of over 45% in size
#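 Read-out: ATP-based luminescence (CellTiterGlo, 10 min ambient) reporting growth of fusion-defective ts yeast after 48 hours at 37C on glycerol/ethanol YPEG medium in the presence of compound.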
# * marks the source's active call; other numbers are inactive results; i = inactive; ? = inconclusive; / = no result given; ! = not confirmed by another sample; [ ] = remark or other dose. Unless noted, calls come from the whole dose curve; as a rule, active = well fitted curve in the direction sought with a large enough effect; inconclusive = small, poorly fitted or top-dose-only effect, or another doubt; inactive = no such curve, though single readings can be large; an effect the other way counts as inactive or inconclusive.
SMILES,aSyn rescue,TDP-43 yeast inh,Anesthetic bind,CCT modulator,pAkt inh,Mito fusion yeast
COc1ccc(S(=O)(=O)N(C(=O)c2ccncc2)c2ccc3oc4c(c3c2)CCCC4)cc1,?,14.7%,-10.5%,-41.6*,i,11.2µM*
O=c1ccc(C(F)(F)F)cn1Cc1cc(=O)n2ccsc2n1,-9.1%,1.3%,-6.8%,-1.6,i,-20.0%
CCOc1ccccc1-c1nc(C(N)=O)c2[nH]c(=O)n(-c3cccc(C)c3)c2n1,5.7%,11.0%,?,1.7,i,0.8%
O=C(COC(=O)Cc1c(Cl)cccc1Cl)NC1CCCC1,11.7%,20µM*,/,-2.9,i,/
O=C(Nc1ccc(Br)cc1)c1ccc(F)c(S(=O)(=O)NCc2cccs2)c1,?,20µM*,-1.5%,0.3,i,?
CN1CCN(C(=O)CCN2C(=O)c3ccccc3C2=O)CC1,-0.6%,25.1%,0.6%,-1.8,i,3.4%
CC(=O)Oc1cc2c(C(C)=O)coc2c2ccccc12,2.1%,1.6%,9.4%,-0.1,-144.4%*,7.6%
CCCCn1c(O)c2n(c1=O)Cc1ccccc1N=C2c1ccc(OC)cc1,1.0%,29.6%,/,-1.1,i,/
O=C(NNc1ccccc1)c1sc2ccccc2c1Cl,-0.3%,/,/,/,/,/
Cc1c(C#N)c(NC(=O)COC(=O)c2cc(Cl)c3c(c2)OCCCO3)n(Cc2ccco2)c1C,1.1%,/,/,/,/,/
Cc1ccc(S(=O)(=O)N(CC(O)CN(C)C)c2ccccc2)cc1 (stereo not drawn),-3.1%,-12.1%,-1.1%,-0.5,-108.5%*,-0.6%
c1ccc(CC2CCN(c3nc4ccccc4n4nnnc34)CC2)cc1,1.3%,6.7%,-1.7%,-32.1*,i,5.4%
Cc1ccc(N2CC3=C(C2=O)C(c2ccc(Br)cc2)NC(=O)N3C)cc1 (stereo not drawn),-8.5%,1.8%,-9.3%,/,/,/
Cc1cccc2cc(CN(Cc3nnnn3Cc3ccco3)C3CCCC3)c3nnnn3c12,?,7.08µM*,38.0%,-2.5,i,?
Cc1noc2ncnc(N3CCCC3)c12,7.8%,15.1%,-6.1%,0.1,i,-1.1%
O=[N+]([O-])c1cc(S(=O)(=O)Nc2ccccc2)ccc1NCc1ccccc1,17.2%,1.1%,-17.7%,0.6,i,?
COc1ccc(-c2[nH]c(-c3cccc(OC)c3)nc2SCC(=O)Nc2ccc3c(c2)OCO3)cc1,/,24.0%,61.1%,/,/,/
Cc1ccc2c(c1)N(C(=O)Nc1cccc(C)c1C)CCO2,/,?,-10.9%,/,/,/
COc1ccc2[nH]c(C(=O)N3CCN(c4ccccc4F)CC3)c(C)c2c1,0.9%,15.8µM*,-1.1%,-0.1,i,-51.9%
Cc1c(C=O)c2ccccn2c1C(=O)c1ccc(F)cc1,15.8µM*,-25.0%,-1.5%,-1.5,i,8.3%
O=C(COc1ccc2ccccc2c1Br)N1CCOCC1,12.6%,16.7%,0.3%,-0.4,i,-0.9%
Clc1ccc(Nc2nc(NCc3ccco3)nc3nccnc23)cc1,-7.4%,/,/,/,/,/
O=C(O)c1cc([N+](=O)[O-])ccc1NCc1ccccc1,-1.5%,17.7%,?,-1.5,i,6.0%
Cc1cc(C)c(NC(=O)/C=C\C(=O)O)c(Cl)c1,2.2%,12.6µM*,-2.6%,-4.6,i,3.6%
FC(F)(F)c1cc(-c2ccco2)nc(NCc2cccs2)n1,-10.9%,20µM*,-21.1%,-1.1,i,-1.4%
SMILES,aSyn rescue,TDP-43 yeast inh,Anesthetic bind,CCT modulator,pAkt inh,Mito fusion yeast
O=C(NCCc1ccccc1)c1cnc2sc(N3CCCCC3)nn2c1=O,/,0.0%,5.9%,/,/,/
FC(F)(F)c1cc(-c2ccccc2)nc(NCC2CCCO2)n1 (stereo not drawn),-16.2%,12.6µM*,-20.7%,0.3,i,6.6%
O=C(/C=C/c1ccc2c(c1)OCCCO2)c1ccccc1O,-37.2%,12.6µM*,?,2.8,i,2.2%
Cc1cc(SCC(=O)N/N=C/c2ccc(O)c(O)c2)nc2ccccc12,-0.3%,-2.7%,?,-0.8,i,-2.2%
Cc1cc(Nc2ccccc2Cl)nc(-c2ccccc2O)n1,-4.6%,?,-10.0%,1.3,i,9.1%
CC(C)Oc1ccc(C(=O)N2CCC(c3nc4ccccc4s3)CC2)cc1,/,3.8%,2.4%,/,/,/
Cc1cc(C)c(NC(=O)/C=C\C(=O)O)c([N+](=O)[O-])c1,-63.9%,15.8µM*,-8.7%,1.4,i,0.1%
CC1=C(C(=O)OC2CCCC2)C(c2ccc(F)cc2F)CC(=O)N1 (stereo not drawn),/,10.4%,-11.4%,/,/,/
COc1ccc(C(=O)CCC(=O)Nc2cc(C)ccc2C)cc1,/,11.2µM*,-13.8%,/,/,/
COc1cccc(C(O)c2nc(-c3ccc4ccccc4c3)cs2)c1 (stereo not drawn),?,22.4µM*,/,-0.2,/,/
O=C(CP(=O)(c1ccccc1)c1ccccc1)Nn1cnnc1,0.5%,11.6%,-1.9%,-53.4*,i,-1.3%
CCOC(=O)Cn1c(=O)n(Cc2ccco2)c(=O)c2ccc(C(=O)NC3CCCC3)cc21,0.562µM*,12.2%,-8.6%,-1.4,i,0.0%
CCOC(=O)c1c(/N=C/C2=C(O)CCCC2=O)sc(C)c1C,0.8%,-11.0%,-2.9%,0.5,i,-1.3%
O=C(O)c1cnc(-c2ccccc2)nc1C(F)(F)F,-4.8%,-26.5%,-3.9%,-50.7*,i,2.0%
c1ccc(-c2nc(-c3ccco3)n3ccccc23)cc1,-1.7%,25.1µM*,-7.1%,1.0,i,8.9%
CCOC(=O)C1=CN(Cc2cccc(F)c2)S(=O)(=O)NC1c1ccc(Br)cc1F (stereo not drawn),0.4%,15.8µM*,/,0.2,i,/
Cc1ccc2nc(CO)[nH]c2c1,-9.1%,/,/,/,/,/
O=C1CCC[C@@H]2CC(NCc3ccc(Cl)c(Cl)c3)C[C@@H]3CCN1[C@H]23 (stereo partly drawn),/,/,-5.1%[110 µM],/,/,/
CC(=O)N1CCn2c3ccc(C)cc3c3cccc1c32,13.9%,14.1µM*,-10.6%,-1.1,i,14.1%
OC(CN1C2=NCCCN2c2ccccc21)c1ccc2c(c1)OCO2 (stereo not drawn),5.3%,-20.1%,-7.8%,1.7,-100.8%*,-0.5%
COc1cc(-c2nnc(-c3ccccc3)o2)cc(OC)c1OC,-11.3%,18.4%,-7.6%,2.6,i,10.6%
CN1CCN(CCCNC(=O)Cn2c(-c3cccs3)cc3cc(Cl)ccc32)CC1,/,-11.2%,-9.1%,/,/,/
CCc1ccc(CNC(=O)CSCc2cnn(-c3ccccc3)c2-n2cccc2)cc1,/,20.9%,8.0%,/,/,/
Cc1cccc(NC(=O)c2cnn(-c3ccccc3)c2C)c1C,-7.8%,0.0%,-2.7%,2.2,i,-1.3%
Cc1nn(Cc2ccccc2Cl)c2sc(C(=O)Nc3nccs3)cc12,3.3%,-10.7%,-3.2%,-56.7*,i,-0.3%

# Source: PubChem (National Center for Advancing Translational Sciences (NCATS))
